Test systems include SK-MEL-2 melanoma; EKVX NSCLC; SN12C renal; UO-31 renal; TK-10 renal; ACHN renal; CAKI-1 renal; A498 renal; CCRF-CEM leukemia; MOLT-4 leukemia; SR leukemia; RPMI-8226 leukemia; OVCAR-8 ovarian; OVCAR-5 ovarian; OVCAR-4 ovarian; SK-OV-3 ovarian; IGROV1 ovarian; OVCAR-3 ovarian; HS 578T breast; NCI/ADR-RES ovarian.
Assay in all cases: NCI-60 one-dose screen, 48 h (100 = growth as untreated, 0 = no growth, -100 = all killed)
Common to all, as to conditions: 10 µM unless noted

Molecules are shown by their SMILES. About 83,000 compounds went through this panel and 20% of them were active in at least one assay; those are over-represented in the sample as a whole.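 In brief: 96-well plates, 48 h treatment, single concentration, percent growth endpoint.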 Unmarked numbers belong to inactive results. Activity calls are given as the source filed them. Rule for the calls: active = growth percent below 10; inactive = the rest.

Turning to `COc1ccc(F)cc1/C=C/C(=O)/C=C(/C=C/c1cc(F)ccc1OC)OB(F)F`, the growth is 84.1% in the assay with SK-MEL-2 melanoma; 71.3% with EKVX NSCLC; 8.78% (active) in the assay with SN12C renal; -9.88% (active) with UO-31 renal; 32.9% in the assay on TK-10 renal; 2.25% (active) with ACHN renal. The growth with CAKI-1 renal is 28.7%; in the assay on A498 renal, 108%; in the assay on CCRF-CEM leukemia, -14.7% (active); in the assay on MOLT-4 leukemia, -16.5% (active); in the assay on SR leukemia it was -0.793% (active); in the assay on RPMI-8226 leukemia, -13.5% (active). The growth in the assay on OVCAR-8 ovarian is 7.46% (active); in the assay on OVCAR-5 ovarian, 48.9%; in the assay on OVCAR-4 ovarian, 28.8%; in the assay with SK-OV-3 ovarian it was 97%; in the assay on IGROV1 ovarian, 25%; in the assay on OVCAR-3 ovarian, 1.71% (active). Also, the growth with HS 578T breast is 19.9%; in the assay on NCI/ADR-RES ovarian, 19.8%.

For the compound `Clc1ccc2c(c1)C(c1c[nH]c3ccccc13)(c1c[nH]c3ccccc13)CCO2`, the growth is -52% (active) in the assay with SK-MEL-2 melanoma; 81.9% in the assay on EKVX NSCLC; 85.3% in the assay on SN12C renal; 54.2% with UO-31 renal; -43.1% (active) with TK-10 renal; 76.8% in the assay with ACHN renal. The growth in the assay on CAKI-1 renal was 78.2%; in the assay on A498 renal it was 101%; with CCRF-CEM leukemia, 45.1%; in the assay on MOLT-4 leukemia it was 32.4%; in the assay on SR leukemia it was 63.8%; in the assay on RPMI-8226 leukemia, 42.3%. In addition, the growth in the assay on OVCAR-8 ovarian is 58.6%; in the assay on OVCAR-5 ovarian, 96%; with OVCAR-4 ovarian, 73.3%; in the assay with SK-OV-3 ovarian, 39.6%; in the assay on IGROV1 ovarian it was 85.8%; with OVCAR-3 ovarian it was 81.2%. Besides, the growth was 76.6% in the assay with HS 578T breast and 92.2% in the assay with NCI/ADR-RES ovarian.

In the case of `Fc1cccc(Oc2ccc(Nc3ncnc4ccc(OCCCN5CCOCC5)cc34)cc2Cl)c1`, the growth is 93.3% in the assay with SK-MEL-2 melanoma; 20.7% in the assay with EKVX NSCLC; 82.9% in the assay with SN12C renal; 30.4% with UO-31 renal; 26.4% with TK-10 renal; 32.3% in the assay with ACHN renal. Moreover, the growth was 30.4% in the assay on CAKI-1 renal; -4.84% (active) with A498 renal; 58.8% with CCRF-CEM leukemia; 53.9% in the assay with MOLT-4 leukemia; 20.9% in the assay on SR leukemia; 38.5% in the assay with RPMI-8226 leukemia. For the same compound, the growth in the assay on OVCAR-8 ovarian is 62%; in the assay with OVCAR-5 ovarian, 78.1%; in the assay with OVCAR-4 ovarian, 53.5%; in the assay with SK-OV-3 ovarian, 7.14% (active); with IGROV1 ovarian, 12.1%; in the assay with OVCAR-3 ovarian, 45.4%. The growth in the assay on HS 578T breast was 74.5%; in the assay on NCI/ADR-RES ovarian, 55.1%.

Turning to `COC12C=C/C(=C(/C(=O)OCc3ccncc3)C(=O)CCCCCCCCC3(OC)C=C/C(=C(/C(=O)OCc4ccncc4)C(=O)CCCCCCCC1)O3)O2`, the growth with SK-MEL-2 melanoma was -1.63% (active); with EKVX NSCLC it was -22.1% (active); in the assay with SN12C renal, -30.6% (active); in the assay with UO-31 renal it was -70.9% (active); in the assay with TK-10 renal it was -45% (active); in the assay on ACHN renal, -64% (active). For the same compound, the growth in the assay with CAKI-1 renal was -48.6% (active); in the assay on A498 renal, -87.6% (active); with CCRF-CEM leukemia, -14.8% (active); in the assay on MOLT-4 leukemia, -1.82% (active); in the assay with SR leukemia, -16.2% (active); in the assay with RPMI-8226 leukemia, -24.7% (active). Moreover, the growth is 14.7% in the assay with OVCAR-8 ovarian; -20.7% (active) with OVCAR-5 ovarian; -2.29% (active) in the assay with OVCAR-4 ovarian; 40.1% in the assay on SK-OV-3 ovarian; -32.2% (active) in the assay with IGROV1 ovarian; -74.3% (active) in the assay on OVCAR-3 ovarian. For the same compound, the growth in the assay on HS 578T breast is 34.6%; with NCI/ADR-RES ovarian it was 5.85% (active).

In the case of `CCNCCNc1cc(-c2ccc(C(F)(F)F)cc2)c(C#N)c2nc3ccccc3n12`, the growth in the assay on SK-MEL-2 melanoma is -47.6% (active); in the assay with EKVX NSCLC, -66% (active); with SN12C renal, -62% (active); in the assay on UO-31 renal it was -88.3% (active); in the assay on TK-10 renal, -67.3% (active); in the assay on ACHN renal, -88.8% (active). In addition, the growth with CAKI-1 renal is -96.9% (active); in the assay with A498 renal it was -88.4% (active); with CCRF-CEM leukemia, -42.9% (active); in the assay with MOLT-4 leukemia, -32.7% (active); in the assay on SR leukemia, -47.6% (active); in the assay on RPMI-8226 leukemia, -38.8% (active). Moreover, the growth in the assay with OVCAR-8 ovarian is -47.2% (active); in the assay on OVCAR-5 ovarian, -61.9% (active); with OVCAR-4 ovarian, -61.8% (active); with SK-OV-3 ovarian it was -94.1% (active); in the assay with IGROV1 ovarian, -78.5% (active); with OVCAR-3 ovarian it was -88.3% (active). Besides, the values for the growth with HS 578T breast and in the assay on NCI/ADR-RES ovarian were -46.3% (active) and -49.7% (active), respectively.

As to `COc1cc(-c2csc(NC(=O)c3ccc(N4CCOCC4)c(C(F)(F)F)c3)n2)cc(OC)c1OC`, the growth in the assay on SK-MEL-2 melanoma is 23%; with EKVX NSCLC it was 33.7%; in the assay with SN12C renal, 48.9%; in the assay on UO-31 renal it was 15.4%; in the assay with TK-10 renal, 64.5%; in the assay on ACHN renal, 21.6%. The growth in the assay on CAKI-1 renal is 36.4%; in the assay on A498 renal, 56.7%; in the assay on CCRF-CEM leukemia, 14.2%; in the assay on MOLT-4 leukemia it was 10.1%; in the assay on SR leukemia it was 23.3%; in the assay with RPMI-8226 leukemia, 6.74% (active). Also, the growth in the assay with OVCAR-8 ovarian is 2.22% (active); with OVCAR-5 ovarian, 83.9%; in the assay on OVCAR-4 ovarian, 23.1%; in the assay with SK-OV-3 ovarian it was 74.5%; with IGROV1 ovarian, 29.5%; in the assay with OVCAR-3 ovarian it was 38.3%. For the same compound, the results for the growth in the assay on HS 578T breast and with NCI/ADR-RES ovarian were 60% and 3.62% (active), respectively.

As to `CC(=O)c1c(C)nc(SCC(=O)Nc2cccc(O)c2)n1-c1ccc(Cl)cc1`, the growth in the assay on SK-MEL-2 melanoma was 104%; with EKVX NSCLC, 96.4%; in the assay on SN12C renal, 83.8%; in the assay with UO-31 renal, 86.3%; in the assay on TK-10 renal it was 107%; in the assay on ACHN renal it was 107%. For the same compound, the growth in the assay on CAKI-1 renal is 90.6%; with A498 renal, 91.9%; in the assay with CCRF-CEM leukemia it was 96%; in the assay on MOLT-4 leukemia it was 95.4%; with SR leukemia it was 103%; with RPMI-8226 leukemia it was 97%. Besides, the growth was 99.8% with OVCAR-8 ovarian; 104% in the assay with OVCAR-5 ovarian; 89.1% in the assay with OVCAR-4 ovarian; 104% in the assay with SK-OV-3 ovarian; 99% in the assay on IGROV1 ovarian; 103% with OVCAR-3 ovarian. The growth is 82.1% with HS 578T breast and 98.9% in the assay on NCI/ADR-RES ovarian.

On to `CCCCn1c(=O)[nH]c(N)c([C@@H]2c3c([nH]c(=O)n(CCCC)c3=O)Oc3ccc4ccccc4c32)c1=O`, for which the growth in the assay with SK-MEL-2 melanoma is 89.2%; in the assay on EKVX NSCLC, 84.5%; in the assay on SN12C renal, 81%; with UO-31 renal it was 3.72% (active); in the assay on TK-10 renal it was 73.7%; in the assay with ACHN renal it was 2.15% (active). Moreover, the growth was 51.5% with CAKI-1 renal; 101% in the assay with A498 renal; -15.9% (active) with CCRF-CEM leukemia; -8.45% (active) in the assay on MOLT-4 leukemia; 9.35% (active) with SR leukemia; 77.8% in the assay with RPMI-8226 leukemia. Besides, the growth with OVCAR-8 ovarian is 7.15% (active); with OVCAR-5 ovarian, 92.3%; with OVCAR-4 ovarian, 86.2%; with SK-OV-3 ovarian it was 85%; with IGROV1 ovarian, 1.79% (active); in the assay on OVCAR-3 ovarian, -92.1% (active). In addition, the values for the growth in the assay with HS 578T breast and in the assay on NCI/ADR-RES ovarian were 103% and 9.83% (active), respectively.

Values taken from PubChem BioAssay (NCI).
